This note sets out measurements from PubChem BioAssay (NCATS).

Test [1] has as its system CP268. In words: qHTS profiling for inhibitors of Plasmodium falciparum proliferation (AID 504749).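 Note: 0% = DMSO vehicle and full inhibition = artemisinin control; nearly all actives have a fitted effect of over 60% in size.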 The conditions noted are these: P. falciparum in erythrocytes, SYBR Green DNA, 72 h; series mostly up to 28.7 µM. In outline:
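In a 72 h erythrocytic culture (37 C, humidified, 5% CO2) at 2.5% hematocrit and 0.3% starting parasitemia, compounds were tested; SYBR Green I in detergent lysis buffer stained parasite DNA overnight.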
A general note: Quantitative high-throughput screening tests each substance at several concentrations.

Test [2] has as its target Cytochrome P450 2C9 (Homo sapiens) (UniProt P11712). Put plainly: qHTS Assay for Inhibitors and Substrates of Cytochrome P450 2C9 (AID 883). Note: nearly all actives have a fitted effect of over 60% in size. Note: potency is the fitted concentration of half-maximal effect. In outline: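 Luminescent read-out of deoxyluciferin hydroxylation, normalized to 57uM sulphaphenazole (AC100). Reaction: 10nM enzyme, 100uM Luciferin-H (equal to KM), 25mM KPO4, 10 min compound preincubation, then 60 min with NADPH regeneration, both at 37C.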

Test [3] concerns the target Cytochrome P450 2C19 (Homo sapiens) (UniProt P33261). Put plainly: qHTS Assay for Inhibitors and Substrates of Cytochrome P450 2C19 (AID 899). Note: nearly all actives have a fitted effect of over 60% in size. Note: potency is the fitted concentration of half-maximal effect. In outline: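 Luminescence readout of luciferin formed from 10uM Luciferin-H EGE (KM level) by 5 nM CYP2C19 in 50mM KPO4. 60 min NADPH-driven reaction at 37C after 10 min compound preincubation; data scaled to 57uM ketoconazole inhibition.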

Test [4] in a line: Cell Viability - H-4-II-E (AID 543).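 Note: cells exposed to compound for 40 hours; nearly all actives have a fitted effect of over 35% in size.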 Note: potency is the fitted concentration of half-maximal effect. A digest of the protocol: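 AC50 from Hill-modelled qHTS concentration-response curves. H-4-II-E rat hepatoma cells in complete medium, 40 hr exposure at 37 °C, viability by CellTiter-Glo ATP luminescence.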
Test [5] can be described thus: Cellular Toxicity (caspase-3) HUV-EC-C (AID 656).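 Note: 0% = DMSO basal and 100% = 100 µM tamoxifen.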 A digest of the protocol:
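HUV-EC-C cells (1000/well) in complete medium, compound-treated 16 h at 37 °C; caspase-3/7 activity read by Caspase-Glo 3/7 luminescence. Normalized to DMSO (basal) and 100 uM tamoxifen (100%); AC50 from Hill-equation concentration-response fits.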

Test [6] can be described thus: Cellular Toxicity (caspase-3) BJ (AID 658).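 Note: 0% = DMSO basal and 100% = 10 µM staurosporine.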 In outline:
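Caspase-Glo 3/7 luminescence, read 1 hr after reagent at room temperature, in normal BJ fibroblasts exposed 16 hours at 37 °C. AC50 values from Hill-equation concentration-response, scaled between DMSO basal and 10 uM staurosporine as 100%.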

Test [7] in a line: Cellular Toxicity (caspase-3) SK-N-SH (AID 661).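 Note: 0% = DMSO basal and 100% = 10 µM staurosporine.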 A digest of the protocol: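 Apoptosis readout in SK-N-SH neuroblastoma: Caspase-Glo 3/7 luminescence following 16 hr treatment in complete culture medium. Normalization used DMSO and 10 uM staurosporine controls.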
Test [8] can be described thus: Cellular Toxicity (caspase-3) H-4-II-E (AID 663).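 Note: cells exposed to compound for 16 hr before readout; 0% = DMSO basal and 100% = 100 µM tamoxifen.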 In outline:
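Caspase 3/7 activation measured by luminescent aminoluciferin substrate cleavage after 16 hr compound treatment of H-4-II-E cells in complete medium. Increase normalized between DMSO (basal) and 100 uM tamoxifen (100%); Hill-equation AC50 from concentration-response.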

Test [9] is described as follows: Cellular Toxicity (caspase-3) NIH 3T3 (AID 666).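 Note: caspase signal read after 16 h compound exposure; 0% = DMSO basal and 100% = 100 µM tamoxifen stimulation.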 A digest of the protocol:
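Activity: caspase-3/7 induction, NIH 3T3 cells, 16 hr treatment at 37°C, luminescent Caspase-Glo detection; AC50 via Hill equation.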

Test [10] in a line: Cellular Toxicity (caspase-3) Renal Proximal Tubule (AID 667).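 Note: cells exposed to compound for 16 hours at 37 °C before detection; 0% = DMSO basal and 100% = 10 µM staurosporine.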 The conditions noted are these: renal proximal tubule cells, at 91.7 µM (top of the series). In outline:
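Freshly isolated primary rat kidney proximal tubule cells, 1000/well, treated 16 hr at 37 °C, then Caspase-Glo 3/7 luminescence after 1 hr. Normalized to DMSO and 10 uM staurosporine; AC50 from Hill fit.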

Test [11] is described as follows: MultiTox-Fluor Cytotoxicity Assay - LYMP1-001 - Dead Cells (AID 946). Note: potency is the fitted concentration of half-maximal effect. A digest of the protocol:
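Seed 2500 LYMP1-001 cells/well, incubate 5 hr at 37 C; add compound, 16 hr at 37 C; add MultiTox-Fluor reagent, 60 min RT; read dead-cell fluorescence Ex/Em=485/520. Normalize to DMSO and 15 uM tetraoctylammonium bromide.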

Test [12] in a line: Cell Viability - LYMP1-002 - Assay at 16 hr (AID 948). Note: potency is the fitted concentration of half-maximal effect. In outline:
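LYMP1-002 human lymphoblastoid cells, 2500/well, were treated with compounds for 16 hr at 37 C in complete medium. Viability was read as intracellular ATP by CellTiter-Glo luminescence, and AC50 was derived from a Hill fit to concentration-response data.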

In test [13] the target is Vitamin D3 receptor (Homo sapiens) (UniProt P11473). In words: qHTS assay for small molecule antagonists of vitamin D receptor signaling (AID 588541; calls by dose curve;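 note: receptor activated by calcitriol during compound treatment; % is set by controls: 0 for no effect and ±100 for the full control effect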). In outline:
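Antagonist-mode beta-lactamase reporter assay: HEK293T VDR-UAS-bla cells were exposed to titrated compound alongside 1-alpha,25-dihydroxyvitamin D3 at 3 nM final for 16 h. Values were normalized to the 50 nM agonist control and DMSO basal, with IC50 and efficacy from Hill equation fits.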

The target is the same in test [14]. Put plainly: qHTS assay for small molecule agonists of vitamin D receptor signaling (AID 588543; calls by dose curve;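 note: 0% = DMSO basal and 100% = reference agonist control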). In outline: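 VDR-UAS-bla HEK293T cells, 2000/well, 2% charcoal-stripped FBS; compound titration 16 h at 37 C; CCF4 beta-lactamase ratio read. Normalized to 50 nM 1-alpha,25-dihydroxyvitamin D3 (100%) and DMSO; Hill fit gives EC50, efficacy.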
Test [15] concerns the target Retinoic acid receptor RXR-alpha (Homo sapiens) (UniProt P19793). In words: qHTS assay for small molecule antagonists of retinoid X receptor alpha signaling (AID 588546; active = well fitted inhibition curve with a large enough effect in the signal ratio, with a control signal flat, not every such curve was filed as active; the % refers to the signal ratio; note: potency is the fitted concentration of half-maximal effect; for max response: % is set by controls: 0 for no effect and ±100 for the full control effect). The conditions noted are these: HEK293T RXRa-UAS-bla, beta-lactamase ratio, antagonist mode. A digest of the protocol: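 Beta-lactamase reporter inhibition, read as CCF4 fluorescence ratio (ex 405, em 460/530 nm) after 2 h at RT. HEK293T UAS-bla cells, 2500/well, were stimulated with 9-cis-RA at 500 or 100 nM final alongside test compound for 18 h at 37 C.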

Test [16] deals with Voltage-gated inwardly rectifying potassium channel KCNH2 (Homo sapiens) (UniProt Q12809). Put plainly: qHTS Assay for Small Molecule Inhibitors of the Human hERG Channel Activity (AID 588834).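 Note: lower thallium flux fluorescence means stronger hERG block; nearly all actives have a fitted effect of over 50% in size.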 Note: potency is the fitted concentration of half-maximal effect. A digest of the protocol: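 Thallium serves as surrogate for K+ influx through BacMam-delivered hERG in U2OS cells. Compounds are added for about 10 minutes after dye loading; stimulation buffer then starts flux, monitored kinetically on FDSS.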
Voltage-gated inwardly rectifying potassium channel KCNH2 (Homo sapiens), sequence (Q12809 whole entry, looked up): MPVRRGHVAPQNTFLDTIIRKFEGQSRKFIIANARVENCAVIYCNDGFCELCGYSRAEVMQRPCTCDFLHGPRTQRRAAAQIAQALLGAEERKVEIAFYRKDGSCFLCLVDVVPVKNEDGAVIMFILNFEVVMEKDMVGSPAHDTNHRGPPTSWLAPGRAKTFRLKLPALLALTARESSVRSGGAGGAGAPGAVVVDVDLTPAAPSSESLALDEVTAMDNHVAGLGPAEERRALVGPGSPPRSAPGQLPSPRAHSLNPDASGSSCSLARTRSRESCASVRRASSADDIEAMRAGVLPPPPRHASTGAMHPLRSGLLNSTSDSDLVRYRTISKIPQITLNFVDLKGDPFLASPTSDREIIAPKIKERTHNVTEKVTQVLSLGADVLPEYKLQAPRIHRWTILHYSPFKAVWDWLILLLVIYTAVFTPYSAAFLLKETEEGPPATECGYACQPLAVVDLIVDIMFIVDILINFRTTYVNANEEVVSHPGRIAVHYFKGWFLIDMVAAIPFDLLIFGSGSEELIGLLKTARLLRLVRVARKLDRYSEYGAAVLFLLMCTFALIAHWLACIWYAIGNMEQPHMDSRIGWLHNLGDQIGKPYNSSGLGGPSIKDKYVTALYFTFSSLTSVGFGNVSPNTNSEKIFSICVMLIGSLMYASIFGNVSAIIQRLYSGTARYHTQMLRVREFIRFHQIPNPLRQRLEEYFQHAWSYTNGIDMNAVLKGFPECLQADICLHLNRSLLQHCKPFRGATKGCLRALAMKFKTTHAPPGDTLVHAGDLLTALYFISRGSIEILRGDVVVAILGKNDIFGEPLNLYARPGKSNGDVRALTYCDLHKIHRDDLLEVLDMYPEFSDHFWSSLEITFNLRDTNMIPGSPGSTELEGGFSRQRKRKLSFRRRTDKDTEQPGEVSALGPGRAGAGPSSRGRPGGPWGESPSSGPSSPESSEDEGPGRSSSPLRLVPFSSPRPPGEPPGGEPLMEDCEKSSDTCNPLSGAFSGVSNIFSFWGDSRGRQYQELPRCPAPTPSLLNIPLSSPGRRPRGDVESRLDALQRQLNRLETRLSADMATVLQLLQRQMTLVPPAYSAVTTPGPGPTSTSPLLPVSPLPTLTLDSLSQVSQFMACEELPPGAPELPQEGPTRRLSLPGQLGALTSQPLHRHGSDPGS

Test [17] can be described thus: qHTS assay for small molecule agonists of the antioxidant response element (ARE) signaling pathway measured by Nrf2-dependant transcriptional activity (AID 720636; active = well fitted curve in the direction sought with a large enough effect in the repeat runs; an effect the other way counts as inactive or inconclusive;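 note: HepG2 cells with an ARE-driven luciferase reporter; % of control where 0% means no effect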). In outline: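 Attachment 6 hr at 37 C, then compound versus DMSO vehicle for 16 hr in ARE-luc HepG2 cells (1% dialyzed FBS); luminescence recorded 30 min after ONE-Glo addition at room temperature.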

Test [18] is described as follows: qHTS assay for cell viability of HEK293 cells (AID 743288). For max response: % is set by controls: 0 for no effect and ±100 for the full control effect. Note: nearly all actives have a fitted effect of over 50% in size. Note: potency is the fitted concentration of half-maximal effect. Particulars: ATP luminescence (CellTiter-Glo), 18 h; max response: active compounds read low. In outline: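 Steps: plate 2,000 parental HEK293 cells per well; incubate ≥5 h, 37 C; add compounds in DMSO; incubate 18 h, 37 C; add CellTiter-Glo; wait 30 min at room temperature; read luminescence.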
Test [19] is described as follows: qHTS assay for cell viability of the p53RE-bla HCT-116 cell line (AID 743292). Note: % is set by controls: 0 for no effect and ±100 for the full control effect; nearly all actives have a fitted effect of over 55% in size. In outline: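 Compound-exposed HCT-116 (p53RE-bla) cells, 4,000 per well, were kept 16 h at 37 C following a 5 h preincubation. Cell number was estimated from total ATP by CellTiter-Glo luminescence read after 30 min at room temperature.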
For test [20], the target named is Nuclear receptor subfamily 1 group I member 2 (Rattus norvegicus) (UniProt Q9R1A7). In words: qHTS assay for small molecule activators of the rat pregnane X receptor (rPXR) signaling pathway (AID 651751; call rule not given here; note: 0% is about no effect). Particulars: rPXR reporter cells, luciferase (One-Glo), 24 h.
Nuclear receptor subfamily 1 group I member 2 (Rattus norvegicus), sequence (Q9R1A7 whole entry, looked up): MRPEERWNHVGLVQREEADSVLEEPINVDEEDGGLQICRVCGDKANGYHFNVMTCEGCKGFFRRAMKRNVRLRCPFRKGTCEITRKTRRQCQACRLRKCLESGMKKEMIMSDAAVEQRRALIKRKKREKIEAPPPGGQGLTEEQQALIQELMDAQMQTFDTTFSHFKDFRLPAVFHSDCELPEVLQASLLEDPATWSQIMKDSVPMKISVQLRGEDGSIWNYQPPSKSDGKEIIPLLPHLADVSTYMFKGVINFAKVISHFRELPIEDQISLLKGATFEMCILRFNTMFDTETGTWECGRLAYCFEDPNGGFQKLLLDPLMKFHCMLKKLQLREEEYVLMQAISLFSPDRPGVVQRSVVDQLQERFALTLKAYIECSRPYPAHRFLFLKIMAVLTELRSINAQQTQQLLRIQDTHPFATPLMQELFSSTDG
[21] abbreviates: primary cells freshly taken from rat, solvent-only wells 0%, staurosporine 100% unless noted.

Values without a mark were called inactive. Inconclusive results are not listed. Calls of active or inactive are those of the source. Unless noted, calls come from the whole dose curve; as a rule, active = well fitted curve in the direction sought with a large enough effect; inconclusive = small, poorly fitted or top-dose-only effect, or another doubt; inactive = no such curve, though single readings can be large; an effect the other way counts as inactive or inconclusive.

Cytochrome P450 2C19 (Homo sapiens), sequence (P33261 whole entry, looked up): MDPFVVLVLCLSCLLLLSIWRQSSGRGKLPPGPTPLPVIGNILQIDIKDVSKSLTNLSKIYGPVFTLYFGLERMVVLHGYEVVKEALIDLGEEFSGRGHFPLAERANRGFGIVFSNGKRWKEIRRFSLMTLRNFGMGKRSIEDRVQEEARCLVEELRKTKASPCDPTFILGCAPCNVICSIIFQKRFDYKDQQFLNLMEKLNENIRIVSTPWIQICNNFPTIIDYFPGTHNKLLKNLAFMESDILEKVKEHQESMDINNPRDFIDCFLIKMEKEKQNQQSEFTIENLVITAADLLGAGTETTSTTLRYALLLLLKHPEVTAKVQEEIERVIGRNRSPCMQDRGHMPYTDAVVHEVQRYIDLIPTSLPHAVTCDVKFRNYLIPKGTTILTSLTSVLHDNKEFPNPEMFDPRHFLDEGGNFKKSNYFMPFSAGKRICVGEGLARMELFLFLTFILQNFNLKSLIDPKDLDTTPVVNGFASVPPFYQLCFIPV
Cytochrome P450 2C9 (Homo sapiens), sequence (P11712 whole entry, looked up): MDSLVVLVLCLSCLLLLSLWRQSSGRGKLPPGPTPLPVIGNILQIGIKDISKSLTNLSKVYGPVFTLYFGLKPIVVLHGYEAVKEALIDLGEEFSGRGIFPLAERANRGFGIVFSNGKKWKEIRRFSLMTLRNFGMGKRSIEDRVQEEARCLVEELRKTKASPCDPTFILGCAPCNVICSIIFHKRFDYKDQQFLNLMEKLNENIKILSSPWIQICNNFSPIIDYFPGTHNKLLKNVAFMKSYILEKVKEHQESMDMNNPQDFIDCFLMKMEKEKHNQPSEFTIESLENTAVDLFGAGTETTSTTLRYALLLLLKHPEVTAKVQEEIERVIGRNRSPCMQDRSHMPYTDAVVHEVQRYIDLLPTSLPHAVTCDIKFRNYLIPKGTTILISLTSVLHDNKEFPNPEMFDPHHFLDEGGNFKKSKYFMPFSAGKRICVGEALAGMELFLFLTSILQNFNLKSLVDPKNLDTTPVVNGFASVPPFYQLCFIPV
Retinoic acid receptor RXR-alpha (Homo sapiens), sequence (P19793 whole entry, looked up): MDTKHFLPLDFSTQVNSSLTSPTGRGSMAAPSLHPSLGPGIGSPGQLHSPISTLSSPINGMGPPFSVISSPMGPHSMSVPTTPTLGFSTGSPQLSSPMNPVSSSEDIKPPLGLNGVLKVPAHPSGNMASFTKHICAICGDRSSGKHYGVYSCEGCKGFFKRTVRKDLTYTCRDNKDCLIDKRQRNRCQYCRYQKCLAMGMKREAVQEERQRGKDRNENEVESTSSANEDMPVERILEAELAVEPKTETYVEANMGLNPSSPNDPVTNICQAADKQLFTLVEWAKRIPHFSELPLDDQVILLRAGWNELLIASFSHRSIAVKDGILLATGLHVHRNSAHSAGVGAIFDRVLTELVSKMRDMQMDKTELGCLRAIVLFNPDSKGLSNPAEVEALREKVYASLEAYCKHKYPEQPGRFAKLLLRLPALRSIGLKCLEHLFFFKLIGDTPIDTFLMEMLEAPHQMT
Vitamin D3 receptor (Homo sapiens), sequence (P11473 whole entry, looked up): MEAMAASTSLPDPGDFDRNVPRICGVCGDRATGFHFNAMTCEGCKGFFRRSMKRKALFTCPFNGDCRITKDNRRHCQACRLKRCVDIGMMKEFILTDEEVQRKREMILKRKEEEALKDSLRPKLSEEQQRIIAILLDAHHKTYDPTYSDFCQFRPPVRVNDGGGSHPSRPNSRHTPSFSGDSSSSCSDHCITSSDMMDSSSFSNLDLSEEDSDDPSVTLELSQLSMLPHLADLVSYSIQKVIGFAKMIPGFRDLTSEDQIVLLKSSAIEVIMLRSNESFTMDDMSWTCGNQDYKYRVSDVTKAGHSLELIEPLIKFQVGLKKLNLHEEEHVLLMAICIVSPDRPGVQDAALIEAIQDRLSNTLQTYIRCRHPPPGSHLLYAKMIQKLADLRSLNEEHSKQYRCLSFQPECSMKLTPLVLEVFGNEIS

Take `CC([C@H](O)c1ccccc1)N(C)C` (some centres not stated): in test [1], the Potency entry is “inactive”.
On to `O=C1C=C2C=C[C@H]3C[C@@]2(O1)[C@H]1CCCCN31`, for which the Potency result in test [2] and in test [3] was “inactive” each time.
On to `C[N+]1=Cc2cc3c(cc2CC1)OCO3`, for which the Potency entry in test [2] and in [3] was “inactive” in each case.
`O=C(O)COc1ccc(Cl)cc1Cl`: the Potency result in test [4], in test [11], in [12], in test [16] and in [19] was “inactive” throughout. For the same compound, the result in test [5], in test [6], in test [7], in test [8], in test [9] and in [13] was inactive. Besides, the compound was called inactive in test [14] and in test [17]. Further, the caspase-3 activation is 4.86% in test [10] and 3.32% in test [10] (primary cells freshly taken from rat, solvent-only wells 0%, staurosporine 100%). Moreover, the figures for the max response in [15], in [18] and in test [20] were -3.05% [middle of 4 runs], 0.426% [middle of 4 runs] and -0.13% [middle of 4 runs], respectively.
Consider `ClC1=C(Cl)C2(Cl)C3C4CC(C5OC45)C3C1(Cl)C2(Cl)Cl` (configuration not stated), for which the Potency entry in test [4] and in test [19] was “inactive” each time. Also, the result in [5], in test [6], in test [7], in [8], in test [9] and in [13] was inactive. The outcome in test [14] and in test [17] was inactive. In addition, the caspase-3 activation in test [10] (setting [21]) is -4.43% [at 91.7 µM]. The Potency in [11] is 31.6 µM (active); in [12], 12.6 µM (active); in test [16], 35.5 µM (active). Also, the max response in test [18] is -18.3%.
On to `COc1cc2c(cc1O)C[C@H]1c3c(cc(O)c(OC)c3-2)CCN1C`, for which, in test [3], the Potency result was “inactive”.
On to `O=C1C(Cl)=C(Cl)C(=O)C(Cl)=C1Cl`, for which the Potency is 50.1 µM (active) in [4]; 12.6 µM (active) in test [11]; 31.6 µM (active) in test [12]; 44.7 µM (active) in test [16]; 39.8 µM (active) in test [18]. In addition, the call in [5], in test [6], in [7], in test [8] and in test [9] was inactive. Also, in [10] (setting [21]), the caspase-3 activation was -16.1%. In addition, in [20], the max response was -2.19%.
As to `COc1cc2c(c(OC)c1OC)-c1ccc(O)c(=O)cc1[C@@H](NC(C)=O)CC2`, the Potency result in test [2] and in test [3] was “inactive” in each case.
Regarding `COc1cc2c(cc1OC)[C@@]13CCN4CC5=CCOC6CC(=O)N2C1[C@H]6[C@@H]5C[C@@H]43` (some centres not stated), the Potency result in [1] is “inactive”.
Regarding `O=c1ccc2cc(O[C@H]3O[C@@H](CO)[C@@H](O)[C@@H](O)[C@@H]3O)c(O)cc2o1`, the Potency result in test [1] is “inactive”.
For the compound `COc1cc(CNC(=O)CCCC/C=C\C(C)C)ccc1O`, the Potency was 3.98 µM (active) in test [2] and 10 µM (active) in test [3].
As for `C#CCOS(=O)OC1CCCCC1Oc1ccc(C(C)(C)C)cc1` (configuration not stated), the Potency in [15] is 7.08 µM (active). In addition, in test [17], the compound was classed as inactive.
As to `CC(C)Nc1nc(Cl)nc(NC(C)C)n1`, the outcome in test [13], in test [14] and in test [17] was inactive. Moreover, the max response is -2.39% in test [15], -5.95% in test [18] and -1.62% in test [20]. The Potency entry in test [19] was “inactive”.
For `COc1cc([C@H]2c3cc4c(cc3[C@@H](O)[C@@H]3COC(=O)[C@H]23)OCO4)cc(OC)c1OC`, the Potency in [2] was 1.26 µM (active).
